One may read the Inhibition as the drop in the measured response relative to a control, in per cent.

SMILES strings stand for the structures. Results with a measured potency or affinity are listed apart.

One test deals with Staphylococcus aureus. The settings on record: Concentration 32 ug.mL-1; ASSAY_TEST Inhibition of Bacterial Growth; detection method Absorption (OD600); MEDIA CAMHB; plate type 384well; NBS; CORNING #3640; time 18 hr.
The next test concerns Escherichia coli. To be noted: Concentration 32 ug.mL-1; ASSAY_TEST Inhibition of Bacterial Growth; detection method Absorption (OD600); MEDIA CAMHB; plate type 384well; NBS; CORNING #3640; time 18 hr.

Consider `O=C(ON/N=C/[C@@H]1[C@@H]2C[C@H](Cl)[C@H]1C[C@H]2O)c1ccncc1`, for which the Inhibition in the test on Staphylococcus aureus is listed as 25.17%; with Escherichia coli it was 12.76%.
The like results for `O=C1C[C@@H]2[C@@H](C=NNC(=O)c3ccncc3)[C@@H](C[C@H]2Cl)O1` were, in that order, 33.55% and 18.72%.
For `O=C(NN=CC[C@@H]1[C@@H](/C=C/[C@@H](O)CCc2ccccc2)[C@H](O)C[C@@H]1O)c1ccncc1`, in that order: 16.65% and 9.46%.
The like results for `O=C(N/N=C/CCCO)c1ccncc1` were, in that order, 10.52% and 5.12%.
In the case of `O=C(N/N=C1\C[C@@H]2[C@H](COC(c3ccccc3)(c3ccccc3)c3ccccc3)C[C@H](CO)[C@@H]2C1)c1ccncc1`, the Inhibition came to 13.89% in the test on Staphylococcus aureus and 6.21% with Escherichia coli.
Regarding `O=C(NN=CC[C@H]1[C@H](CO)[C@@H](O)C[C@H]1O)c1ccncc1`, the Inhibition was determined as 21.6% with Staphylococcus aureus and 12.24% in the test with Escherichia coli.
For `O=C(N/N=C/C[C@@H]1[C@@H](CO)[C@H](O)C[C@@H]1O)c1ccncc1`, the Inhibition with Staphylococcus aureus stood at 22.27%; with Escherichia coli, 13.16%.
The like results for `O=C(NN=C[C@H]1[C@@H]2CCO[C@@H]2C[C@@H]1O)c1ccncc1` were, in that order, 13.82% and 5.67%.
The like results for `COC(=O)CCCCCC[C@@H]1[C@@H](/C=N/NC(=O)c2ccncc2)[C@H](O)C[C@@H]1O` were, in that order, 12.62% and 6.85%.
The like results for `O=C(N/N=C1/C[C@@H]2[C@H](COC(c3ccccc3)(c3ccccc3)c3ccccc3)C[C@H](COC(c3ccccc3)(c3ccccc3)c3ccccc3)[C@@H]2C1)c1ccncc1` were, in that order, -0.42% and 11.41%.
Consider `O=C1C[C@H]2[C@H](/C=N/NC(=O)c3ccncc3)[C@H](C[C@@H]2Cl)O1`, for which the figures for the Inhibition in the test with Staphylococcus aureus and in the test on Escherichia coli were 34.06% and 18.17%, respectively.
Take `O=C(N/N=C1/C2C[C@H]3C(C2CO)[C@H]13)c1ccncc1` (some centres not stated): the Inhibition with Staphylococcus aureus worked out at 21.76%; in the test on Escherichia coli it was 11.47%.
For `O=C(N/N=C1\CC[C@@H]2[C@H]1[C@H](OC(=O)c1ccccc1)C[C@@H]2OC(=O)c1ccccc1)c1ccncc1`, in that order: 27.83% and 14.7%.
For the compound `O=C(N/N=C/C[C@@H]1[C@@H](/C=C/[C@@H](O)COc2cccc(Cl)c2)[C@H](O)C[C@@H]1O)c1ccncc1`, the Inhibition in the test on Staphylococcus aureus is recorded as 27.05%; in the test with Escherichia coli, 14.88%.
On to `O=C(NN=C[C@H]1[C@H]2CC(O)OC[C@H]2C[C@H]1O)c1ccncc1` (some centres not stated), for which the Inhibition in the test on Staphylococcus aureus is given as 15.22%; in the test on Escherichia coli it was 4.63%.
For `CC(C)(C)[Si](C)(C)O[C@H](/C=C/[C@@H]1[C@@H](CC=NNC(=O)c2ccncc2)[C@@H](O)C[C@H]1O[Si](C)(C)C(C)(C)C)CCc1ccccc1`, in that order: 11.86% and 7.54%.
For the compound `O=C(N/N=C1/C[C@H]2[C@H](CO)[C@@H]1C[C@@H]2Cl)c1ccncc1`, the results for the Inhibition in the test with Staphylococcus aureus and in the test with Escherichia coli were 26.26% and 16.12%, respectively.
The like results for `O=C(NN=CC[C@@H]1[C@@H](COC2CCCCO2)[C@H](OC2CCCCO2)C[C@@H]1O)c1ccncc1` (some centres not stated) were, in that order, 12.15% and 6.4%.
The like results for `O=C(NNC(=O)c1cccc([N+](=O)[O-])c1C(=O)O)c1ccncc1` were, in that order, 23.26% and 20.08%.
As for `O=C(NNC(=O)[C@@H]1C[C@H](C(=O)O)[C@@H]2CCC[C@@H]21)c1ccncc1`, the values for the Inhibition with Staphylococcus aureus and with Escherichia coli were 31.35% and 13.96%, respectively.
For `O=C(NNC(c1ccccc1)(c1ccccc1)c1ccccc1)c1ccncc1`, in that order: 1.88% and 5.22%.
For `O=C(N/N=C/COc1cccc(Cl)c1)c1ccncc1`, in that order: 8.36% and 6.4%.
As for `COC(=O)C[C@H]1[C@H](/C=N\NC(=O)c2ccncc2)[C@@H](O[Si](C)(C)C(C)(C)C)C[C@@H]1Cl`, the figures for the Inhibition in the test on Staphylococcus aureus and with Escherichia coli were 29.13% and 13.69%, respectively.
For `COC(=O)CCCCCC[C@@H]1[C@@H](/C=N/NC(=O)c2ccncc2)[C@H](OC(=O)c2ccccc2)C[C@@H]1O`, in that order: 26.15% and 14.2%.
For `O=C(NN=CC[C@@H]1[C@@H](/C=C/[C@@H](O)CCc2ccccc2)[C@H](OC(=O)c2ccccc2)C[C@@H]1O)c1ccncc1`, in that order: 18.76% and 8.83%.
On to `CC(C)(C)[Si](C)(C)OC[C@H]1[C@H](CC=NNC(=O)c2ccncc2)[C@H](O)C[C@@H]1O[Si](C)(C)C(C)(C)C`, for which the Inhibition in the test with Staphylococcus aureus is 21.42%; in the test with Escherichia coli, 11.91%.

The record behind these values is ChEMBL document CHEMBL4513156, “CO-ADD screening of NCPRI (Romania) compounds”.
